Shown are actives, neighbours in structure and some others; about 8.9% of the full set was active somewhere.
IMPase inh = membrane-permeable compound that blocks inositol monophosphatase | 120,000 tested, under 10 active | P97697 | AID 901 | inhibition (IP1 accumulation), % at 46.1 µM | CHO-M1 cells, IP1 accumulation, HTRF TR-FRET ratio; active means well fitted curve in the direction sought with a large enough effect in the signal ratio, not every such curve was filed as active; inconclusive means small, poorly fitted or top-dose-only effect, or a change in a side signal; inactive means no such curve, though single readings can be large or run the other way; the % refers to the signal ratio;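 further: cells stimulated with carbachol in lithium chloride buffer; higher means more IMPase inhibition seen as more IP1 and lower FRET ratio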
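The IP-One HTRF competitive assay in carbachol-stimulated CHO-M1 cells quantifies cellular IP1. Compounds spanned up to 46 uM final, and activity is expressed as AC50 from concentration-response fits of the ratio and donor data.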
NPSR antag = neuropeptide S receptor (human) antagonism, cAMP; Potency, µM (doses to about 38.3 µM), usual class: inhibitors; actives 1% (n = 220,000); CHO-NPSR cells, cAMP TR-FRET, antagonist mode; Q6W5P4; AID 1461; further: nearly all actives have a fitted effect of over 50% in size
HPGD inh = HPGD (human) dehydrogenase inhibition; purified HPGD, NADH fluorescence kinetic, PGE2 substrate; Potency, µM, most hits filed as inhibitors; actives 4.3% (n = 150,000); AID 894; P15428; active means well fitted inhibition curve with a large enough effect, not every such curve was filed as active; inconclusive means small, poorly fitted or top-dose-only effect, or another doubt; inactive means no such curve, though single readings can be large or run the other way
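NADH formation kinetics: reaction with 30 uM PGE2 and 1 mM NAD+ (final), 20 nM enzyme, Tris-HCl pH 8 with Tween 20, after 15 min compound preincubation at room temperature. Fluorescence change, last versus first of five reads.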
12-hLO inh = 12-hLO (ALOX12) enzyme inhibition. Potency, µM (doses to about 57.1 µM), usual class: inhibitors. purified 12-hLO, xylenol orange hydroperoxide absorbance. actives 0.12% (n = 150,000); further: nearly all actives have a fitted effect of over 55% in size
Target sequence (P18054 whole entry, looked up): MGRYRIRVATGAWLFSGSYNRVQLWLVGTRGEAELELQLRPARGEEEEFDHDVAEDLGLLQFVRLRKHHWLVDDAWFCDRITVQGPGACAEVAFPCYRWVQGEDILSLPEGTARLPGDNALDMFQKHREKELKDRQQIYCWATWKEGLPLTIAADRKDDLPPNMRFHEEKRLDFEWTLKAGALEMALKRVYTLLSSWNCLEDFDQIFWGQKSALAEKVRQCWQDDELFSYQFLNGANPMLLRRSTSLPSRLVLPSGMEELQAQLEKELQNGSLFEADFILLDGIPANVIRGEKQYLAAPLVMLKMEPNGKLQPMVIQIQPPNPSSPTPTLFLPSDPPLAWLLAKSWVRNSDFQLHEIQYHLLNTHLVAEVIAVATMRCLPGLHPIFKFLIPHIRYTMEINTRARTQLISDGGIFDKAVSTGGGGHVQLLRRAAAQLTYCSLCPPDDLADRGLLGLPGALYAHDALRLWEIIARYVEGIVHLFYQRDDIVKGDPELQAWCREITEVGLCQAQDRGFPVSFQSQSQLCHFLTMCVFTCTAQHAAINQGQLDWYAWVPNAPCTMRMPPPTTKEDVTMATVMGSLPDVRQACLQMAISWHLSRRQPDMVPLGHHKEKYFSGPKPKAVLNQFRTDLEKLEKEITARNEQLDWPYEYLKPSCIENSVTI
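150 nM 12hLO, 25 mM Hepes pH 7.0 + 0.01% Triton X-100; cpd preinc 15 min RT; 40 uM arachidonic acid, 30 min RT; Fe-XO 30 min; A573/A405 ratio as read-out.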
IMPase Li inh = IMPase inhibition in cells with lithium potentiation. CHO-M1 cells, IP1 TR-FRET (IP-One), carbachol + lithium. Potency, µM (highest dose often 59.4 µM), hits mostly inhibitors. actives 0.35% (n = 210,000). AID 1457;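 further: IP1 builds up when IMPase is blocked and the TR-FRET signal falls; nearly all actives have a fitted effect of over 50% in size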
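Concentration–response in CHO-M1 cells, lithium-potentiated; 30 min at 37C. IP1 detected by competitive TR-FRET after 10 min lysis at RT. Hill-fitted AC50.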
ALDH1A1 inh = inhibitors of human aldehyde dehydrogenase 1A1. P00352. AID 1030. Potency, µM (highest dose often 75.3 µM), most hits filed as inhibitors. actives 7.3% (n = 220,000). Purified ALDH1A1, NADH fluorescence, propionaldehyde substrate; active means well fitted inhibition curve with a large enough effect, not every such curve was filed as active; inconclusive means small, poorly fitted or top-dose-only effect, or another doubt; inactive means no such curve, though single readings can be large or run the other way
A number is an active result; i = inactive; ? = inconclusive; nt = no result given; [ ] = remark or other dose. Unless noted, the call rests on the fitted dose curve; in most records, active means well fitted curve in the direction sought with a large enough effect; inconclusive means small, poorly fitted or top-dose-only effect, or another doubt; inactive means no such curve, though single readings can be large; an effect the other way counts as inactive or inconclusive.

SMILES	IMPase inh	NPSR antag	HPGD inh	12-hLO inh	IMPase Li inh	ALDH1A1 inh
CCNC(=O)c1c(C)nc2ccccn12	i	?	i	i	i	i
Cc1[nH]c2ccc(-c3nnc(SCC(=O)c4ccccc4F)o3)cc2c1C	i	i	nt	i	nt	i
O=C(/C=C/N1CCOCC1)c1cc2ccccc2o1	i[1.84 µM]	i	i	i	i	17.8µM
COc1cc(/C=C(\NC(=O)c2ccccc2)C(=O)NCC(=O)O)c([N+](=O)[O-])cc1OC	nt	i	i	i	i	i
CCCNC(=O)C/C(C)=N/NC(=O)COc1ccc(C)cc1Br	i	i	?	i	i	i
CN1CCS/C1=C/C=C1/SC(=S)N(Cc2ccccc2)C1=O	nt	i	i	i	i	1µM
CCCC(=O)Nc1sc(Cc2ccccc2)c(C)c1C(N)=O	nt	i	nt	nt	i	1.78µM
COc1ccc(NC(=O)C2CC2)cc1-n1cnnn1	i	i	14µM	i	i	i
Cc1cc(C)cc(NC(=S)/N=C(\N)Nc2nc(C)c3ccccc3n2)c1	i	i	i	i	i	i
CS(=O)(=O)c1nc(-c2cccs2)cc(C(F)(F)F)n1	i	3.16µM	?	i	i	?
CCOc1ccccc1-c1c2cc(O)c(=O)cc-2oc2cc(O)c(O)cc12	?	i	18µM	i	i	20µM
Cc1ccc(Cn2cccc2/C=C2/C(=N)N3C=CSC3=NC2=O)cc1	i	i	i	i	i	i
COc1cccc(C2NC(=S)NC3=C2CCc2ccccc23)c1 (configuration not stated)	i	i	nt	i	nt	0.22µM
C/C(=N\NC(=O)c1ccc(COc2ccccc2)cc1)c1ccncc1	nt	i	nt	nt	i	25µM
Cn1c(SCC(=O)N2CCN(c3ccccc3)CC2)nnc1-c1ccco1	i	i	i	i	i	13µM
CC1(C)OC(=O)C(=NNc2ccc(Br)cc2)C(=O)O1	nt	i	i	i	i	13µM
Oc1c(CN2CCCCC2)cc(Br)c2cccnc12	i	?	i	?	i	i
O=C(O)COc1ccc(C(=O)c2cccs2)c(Cl)c1Cl	nt	nt	i	i[0.00818 µM]	i	i
Nc1csnc1C(=O)O	i	i	i	i	i	i
CCc1nnc(NC(=O)CSc2ccc(-c3ccc(C)cc3)nn2)s1	nt	i	nt	nt	i	i
Cc1cc(C)n(C(=O)c2ccc([N+](=O)[O-])cc2N)n1	nt	i	nt	nt	i	i
Cc1cccc(-c2noc(-c3c(C)noc3C)n2)c1	nt	i	nt	nt	nt	i
COC(=O)C1=C(C)NC(=O)/C1=C\c1cccs1	i	i	i	i	i	i
CCN1CCN(Cc2c(O)ccc3c2O/C(=C\C=C\c2ccccc2OC)C3=O)CC1	i	i	?	i	i	?
O=C1/C(=C/c2ccncc2)SC(=S)N1C1CCS(=O)(=O)C1 (configuration not stated)	i	i	i	i	i	22µM
SMILES	IMPase inh	NPSR antag	HPGD inh	12-hLO inh	IMPase Li inh	ALDH1A1 inh
CCNc1nc(NC(C)CC)nc(Oc2ccc(=O)[nH]n2)n1 (configuration not stated)	i	i	i	i	i	i
CN(c1ccc(OCC(=O)OCC(=O)Nc2ccccc2)cc1)S(=O)(=O)c1cccs1	i	i	i	i	i	i
Cc1ccc2c(c1)Oc1ccc(NC(=O)CCCl)cc1C(=O)N2	nt	i	nt	nt	i	i
O=C(CC(c1ccccc1)c1ccccc1O)N1CCCC1 (configuration not stated)	i	i	1.8µM	i	i	i
COc1ccc(-n2nc3cc(C)c(N)c(Br)c3n2)cc1	i	i	?	25.1µM	i	?
Cc1cccc(Sc2c([N+](=O)[O-])ncn2C)c1	i	i	5µM	i	7.9µM	i
CCN(CC)S(=O)(=O)c1ccc(S(=O)(=O)Nc2cc3c(cc2C(C)=O)OCO3)cc1	i	i	nt	i	nt	3.2µM
CCc1ccc(N/C(SC)=C(/C#N)C(N)=O)cc1	i	i	i	i	i	i
O=C(NC(=S)Nc1ccc2oc(=O)ccc2c1)c1ccco1	nt	i	nt	nt	nt	nt
COC(=O)C1=C(C)NC(=O)/C1=C\c1cc(C)n(-c2ccccc2C)c1C	i	i	i	i	i	?
CCN(CC)S(=O)(=O)N1CCC(C(=O)NCc2ccc(C)cc2)CC1	i	i	i	i	i	4.5µM
CC(=O)c1cccc(NC(=O)N2CCCC2C(=O)Nc2cccc(C)c2)c1 (configuration not stated)	i	i[7.67 µM]	i	i	i	i
CN(Cc1cccs1)C(=O)/C=C/c1ccccc1[N+](=O)[O-]	nt	i	nt	nt	i	3.2µM
COc1ccccc1/C=C/C=N/n1c(C2CCCCC2)n[nH]c1=S	i	i	7.1µM	i	i	?
O=C(CCSCc1ccc(Cl)cc1)NCCC1=CCCCC1	i	i	i	i	i	i
CC1Cc2ccccc2N1C(=O)CSc1nnnn1C1CCCC1 (configuration not stated)	i	i	i	i	i	2.51µM
COc1cccc(/C=N/N2C(=O)NC3(CCCCC3)C2=O)c1O	i	i	i	i	i	?
CN(C)c1nc(NCc2ccccc2)nc(N/N=C/c2cccc(Br)c2)n1	nt	?	nt	nt	i	i
Cc1c(NC(=O)CSc2ccc(Cl)cc2)cccc1-c1nc2ncccc2o1	i	i	i	i	i	i
CN1/C(=C\C(=S)NC(=O)c2ccccc2Cl)C(C)(C)c2ccccc21	nt	i	i	i	i	?
O=C(NCC1CCN(S(=O)(=O)c2ccccc2)CC1)Nc1ccccc1	nt	i	nt	nt	nt	28µM
CC(=O)Nc1cccc(-c2nnc3n2CC(C)S3)c1 (configuration not stated)	i	i	i	i	i	i
O=C(Nc1nnc(COc2ccc(Cl)cc2)s1)c1cccs1	i	i	25µM	i	i	10µM
CC1(c2ccccc2)NC(=O)N(CCOc2ccccc2)C1=O (configuration not stated)	i	i	i	i	i	22.4µM
COc1cccc(N2C(=O)CC(N3CCC(c4nc5ccccc5[nH]4)CC3)C2=O)c1 (configuration not stated)	i	i	i	i	i	31.6µM
SMILES	IMPase inh	NPSR antag	HPGD inh	12-hLO inh	IMPase Li inh	ALDH1A1 inh
COc1ccccc1-n1cnc(N)c1C(=O)c1ccccc1	i	i	i	i	i	i
COc1ccc2nc(SCC(=O)N(C)C3CCCCC3)c(C#N)cc2c1	i	i	?	i	i	25µM
CCCc1cc(C(=O)Nc2nccs2)cs1	i	i	10µM	i	i	?
O=C(O)CN1C(=O)/C(=C/c2ccc(N3CCCCC3)o2)SC1=S	nt	i	nt	nt	nt	nt
CC(C)c1cc(CNC(=O)CCc2nnc(CCCCc3ccccc3)o2)on1	nt	i	nt	nt	nt	nt
O=C(c1cc(F)c(F)cc1Cl)N1CCCCC1	i	i	5.6µM	i	i	i
Oc1ccc(C(=S)N2CCN(c3cccc(Cl)c3)CC2)cc1	nt	i	nt	nt	i	7.9µM
O=C(c1cc(=O)c2ccccc2o1)N1CCCc2ccccc21	i	i	i	i	i	?
[N-]=[N+]=CC(=O)COC(=O)c1ccccc1	nt	nt	i	i[11.4 µM]	i	i[13.5 µM]

Screens deposited in PubChem by National Center for Advancing Translational Sciences (NCATS).
